Among all 400,000 compounds or so, about 2,100 (0.53%) were called active. Inconclusive results (about 14%) are left out. The sample holds actives, similar compounds and a random draw of the others, so the mix is not that of the screen. No rule for the calls is given here.
Molecular target: Ataxin-2 (Homo sapiens) (UniProt Q99700)
Assay: qHTS for Inhibitors of ATXN expression.
Assay type: functional

Sequence of Ataxin-2 (Homo sapiens) (Q99700 whole entry): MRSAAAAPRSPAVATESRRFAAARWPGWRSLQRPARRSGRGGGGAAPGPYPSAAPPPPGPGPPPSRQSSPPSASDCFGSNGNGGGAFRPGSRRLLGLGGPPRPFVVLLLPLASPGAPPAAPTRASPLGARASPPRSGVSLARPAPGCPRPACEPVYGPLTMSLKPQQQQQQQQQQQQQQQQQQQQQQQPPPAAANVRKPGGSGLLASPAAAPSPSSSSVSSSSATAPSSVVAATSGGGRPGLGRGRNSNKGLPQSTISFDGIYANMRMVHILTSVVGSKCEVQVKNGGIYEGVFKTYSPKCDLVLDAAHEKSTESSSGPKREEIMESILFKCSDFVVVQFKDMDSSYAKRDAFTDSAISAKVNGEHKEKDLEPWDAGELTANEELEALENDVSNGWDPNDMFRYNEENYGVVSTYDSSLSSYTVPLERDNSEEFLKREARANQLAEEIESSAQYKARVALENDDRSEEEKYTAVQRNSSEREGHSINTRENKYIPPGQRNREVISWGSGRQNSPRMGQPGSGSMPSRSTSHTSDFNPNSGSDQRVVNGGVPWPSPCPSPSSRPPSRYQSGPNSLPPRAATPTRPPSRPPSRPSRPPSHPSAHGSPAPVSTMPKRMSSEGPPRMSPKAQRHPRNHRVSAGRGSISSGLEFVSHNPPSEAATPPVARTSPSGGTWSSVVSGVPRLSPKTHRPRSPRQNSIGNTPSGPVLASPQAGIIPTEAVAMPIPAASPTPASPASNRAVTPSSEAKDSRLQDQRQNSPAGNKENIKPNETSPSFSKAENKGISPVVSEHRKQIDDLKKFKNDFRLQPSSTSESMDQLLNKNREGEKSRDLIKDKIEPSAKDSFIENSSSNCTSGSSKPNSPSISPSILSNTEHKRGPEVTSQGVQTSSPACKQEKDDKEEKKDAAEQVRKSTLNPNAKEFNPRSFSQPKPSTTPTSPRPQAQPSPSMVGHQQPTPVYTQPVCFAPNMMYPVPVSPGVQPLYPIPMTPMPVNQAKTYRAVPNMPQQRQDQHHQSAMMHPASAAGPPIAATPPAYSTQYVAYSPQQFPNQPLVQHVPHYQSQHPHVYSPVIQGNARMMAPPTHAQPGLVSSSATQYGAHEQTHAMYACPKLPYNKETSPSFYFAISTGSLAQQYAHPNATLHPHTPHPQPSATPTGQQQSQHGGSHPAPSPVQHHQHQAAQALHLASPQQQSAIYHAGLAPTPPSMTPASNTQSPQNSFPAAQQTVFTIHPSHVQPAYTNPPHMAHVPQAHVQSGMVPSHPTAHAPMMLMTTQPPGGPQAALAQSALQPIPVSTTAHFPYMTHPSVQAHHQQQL

| SMILES | Potency |
| --- | --- |
| COc1cc(/C=C/C(=O)OCC(=O)Nc2ccc([N+](=O)[O-])cc2)ccc1O | inactive |
| CC(=O)Nc1ccc(NC(=O)c2cc(=O)c3ccc(C)cc3o2)cc1 | inactive |
| CC[C@H](CO)Oc1cc(NCc2cccc(N)c2)c2ncn(C(C)C)c2c1 | 31.6 µM (active) |
| COc1ccc(-c2nn(-c3ccccc3)cc2/C=C(\CC(=O)O)c2nc3ccccc3s2)cc1OC | inactive |
| C=CCNC(=S)N/N=C/c1ccc(-c2ccc(OC)cc2)o1 | inactive |
| CCOC(=O)c1cc2c(=O)n3ccccc3nc2n(CC(C)C)/c1=N\C(=O)COc1ccc(Cl)cc1 | inactive |
| NC(CCc1ccccc1)c1csc(NC(=O)Nc2cccc(C(F)(F)F)c2)n1 (stereo not drawn) | 39.8 µM (active) |
| CC(=O)c1cccc(NC(=O)/C=C/c2ccc([N+](=O)[O-])s2)c1 | 5.97 µM (active) |
| CCOC(=O)C1=CN(CC2CCCO2)C=C(C(=O)OCC)C1c1ccccc1C(F)(F)F (stereo not drawn) | inactive |
| COc1ccc(C2C3=C(O)CC(C)(C)CC3=Nc3c2c(=O)[nH]c(=O)n3Cc2ccccc2)cc1OC (stereo not drawn) | inactive |
| COC(=O)c1nc2ccc(N3CCOCC3)cc2c(C)c1C(=O)OC | inactive |
| Nc1cc(O)nc(SCC(=O)N2CCN(S(=O)(=O)c3ccc4ccccc4c3)CC2)n1 | inactive |
| CC(C)c1ccc(CN2CCN(S(=O)(=O)c3ccc(Cl)s3)CC2)cc1 | inactive |
| COc1cccc(/C=C2\SC(=S)N(CCC(=O)NNC(=O)c3ccccc3OC)C2=O)c1 | inactive |
| Fc1ccc(N2N=C(c3cccs3)CC2c2ccccc2)cc1 (stereo not drawn) | inactive |
| COc1ccccc1CCn1c(N)c(C#N)c2nc3ccccc3nc21 | inactive |
| COc1cc(C(=O)Nc2nc(-c3ccc(Cl)cc3)c(C)s2)ccc1OCC(=O)Nc1ccc(F)cc1 | 35.5 µM (active) |
| CCOc1ccccc1N(CC)C(=O)Cn1ncc2c1-c1ccccc1OC2 | 39.8 µM (active) |
| CCN1CCN(c2cc(C)c3cc(NC(=O)CCC(=O)Nc4ccc(OC)cc4OC)ccc3n2)CC1 | inactive |
| COC(=O)C1=C(C)NC(=O)NC1c1ccc(OC(=O)c2ccco2)cc1 (stereo not drawn) | inactive |
| Cc1ccc(NC(=O)COC(=O)[C@H](C)N2C(=O)C3CC=CCC3C2=O)cc1S(=O)(=O)N(C)C (stereo partly drawn) | inactive |
| CCOC(=O)C1=C(COC(=O)COc2cccc(C)c2C)NC(=O)NC1C (stereo not drawn) | inactive |
| CSc1ccc(CN(C)CC(=O)Nc2ccc(C)cc2Br)cc1 | inactive |
| C1=C/C(=N\C2CCCCC2)C=C2C1=NC13CCCCC1CC1=C(CCCC1)N23 (stereo not drawn) | 35.5 µM (active) |
| O=S(=O)(CCSc1ccccn1)c1nc2ccccc2s1 | 22.4 µM (active) |
| Cc1ccc(C)c(OC(=O)c2cccnc2)c1 | inactive |

| SMILES | Potency |
| --- | --- |
| COc1cccc(N2[C@@H](CC(C)=O)c3ccc(/C=C/C(C)=O)cc3S2(=O)=O)c1 | 35.5 µM (active) |
| CCOc1ccc(S(=O)(=O)N2CCN(C)CC2)cc1NC(=O)c1ccccc1F | inactive |
| COc1ccc(C(=O)N/N=C\c2coc3ccccc3c2=O)cc1 | inactive |
| CCCCCC(=O)N1C[C@@H](n2cc(COC(=O)c3ccccc3)nn2)[C@H](O)C[C@@H]1c1ccc(Cl)cc1 | 31.6 µM (active) |
| CCCNC(=O)/C=C/C(=O)O | inactive |
| O=C1N[C@@H](Cc2c[nH]c3ccccc23)COC(=O)[C@@H](Cc2ccc(F)cc2)C/C=C\C[C@H]1CC(=O)N(CCO)Cc1ccccc1 | 35.5 µM (active) |
| CCOc1ccccc1N(CC(=O)Nc1ccccc1Br)S(=O)(=O)c1ccccc1 | inactive |
| CCCCNc1c(-c2ccc(SC3CCCCC3)cc2)nc2cnccn12 | inactive |
| COc1cc(/C=N/NC(=O)Nc2cccc3nsnc23)cc(OC)c1OC | inactive |
| O=C(NCc1ccccc1Cl)[C@H]1CCCN1C(=O)[C@H]1CCCN1C(=O)c1cccc2ccccc12 | 10 µM (active) |
| COc1cc(/C=C(\C#N)c2nc3ccccc3[nH]2)cc(Br)c1OCc1ccccc1 | inactive |
| CCOc1ccccc1-n1c(N)c(C(=O)OC)c2nc3ccccc3nc21 | inactive |
| CCC(C(=O)NCCc1ccccc1OC)n1nc(C)c2c(C)n(-c3ccccc3)nc2c1=O (stereo not drawn) | inactive |
| CCOC(=O)CNC(=O)C12CC3CC(C1)CC(c1ccc(C)cc1)(C3)C2 | inactive |
| Cc1ccc(S(=O)(=O)NNc2c3ccccc3nc3ccc(Cl)cc23)cc1 | inactive |
| N=c1c2c(-c3ccccc3)c(-c3ccccc3)n(Cc3ccccc3)c2ncn1CCCn1ccnc1 | 35.5 µM (active) |
| O=C(Oc1ccc2c(-c3ccccc3)cc(=O)oc2c1)C1CCCCC1 | inactive |
| Cc1ccc2cccc(NS(=O)(=O)c3ccccc3)c2n1 | inactive |
| CCCCN(C(=O)NC(=O)C1=C(N2CCOCC2)/C(=C/c2ccccc2)CC1)S(C)(=O)=O | inactive |
| CCCC(=O)n1nc(-c2ccc(C)cc2)nc1NCc1ccco1 | inactive |
| Cc1cc(C)c2sc(N(CCCN(C)C)C(=O)c3ccc(S(=O)(=O)N(C)C4CCCCC4)cc3)nc2c1 | 35.5 µM (active) |
| CC(C)C(NC(=O)c1c(F)cccc1F)C(=O)NCCc1ccc(S(N)(=O)=O)cc1 (stereo not drawn) | inactive |
| Cc1ccccc1CN(C)C1CCN(C)CC1 | inactive |
| COc1ccc(NC(=O)c2cc3c(Cl)nc4ccccc4c3s2)cc1OC | 35.5 µM (active) |
| CN(C(=O)COC(=O)/C=C/c1ccc2ccccc2n1)C1CCS(=O)(=O)C1 (stereo not drawn) | inactive |
| COC1=C(OC)C(=O)C(Sc2ccc3ccccc3c2)=CC1=O | 33.6 µM (active) |

| SMILES | Potency |
| --- | --- |
| CCNc1nc2nc3ccc(C)cn3c(=O)c2cc1C(=O)NCC1CCCO1 (stereo not drawn) | inactive |
| OCCNc1c2ccccc2nc2c(F)c(F)c(F)c(F)c12 | inactive |
| CCCCn1c(N)c(N(CC)C(=O)c2cc(OC)cc(OC)c2)c(=O)[nH]c1=O | inactive |
| CCOc1cc(/C=C2\CCCc3c2nc2ccccc2c3C(=O)O)ccc1OC | inactive |
| CCc1cc2c(C)cc(=O)oc2cc1OC(=O)C1CCCN1C(=O)OC(C)(C)C (stereo not drawn) | inactive |
| COc1ccccc1C(=O)/C=C/c1ccc(N2CCCCC2)c([N+](=O)[O-])c1 | 39.8 µM (active) |
| CCc1ccc(N(C(=O)c2snc(C(N)=O)c2N)C(C(=O)NC2CCCC2)c2ccncc2)cc1 (stereo not drawn) | inactive |
| O=S(=O)(c1ccc2nc(N3CCN(c4ccccc4)CC3)ccc2c1)N1CCCCC1 | inactive |
| CN1CCN(/N=C/c2ccc(N(c3ccccc3)c3ccccc3)cc2)CC1 | 31.6 µM (active) |
| CCCCc1c(-c2ccccc2OC)ncn1CCc1ccc(OC)cc1 | 39.8 µM (active) |
| N#Cc1cccc(Cn2cc(C(F)(F)F)ccc2=O)c1 | inactive |
| Nc1nc2ccccc2cc1S(=O)(=O)c1ccccc1 | inactive |
| CCN(CC)CCn1c(-c2ccccc2)cs/c1=N\c1ccccc1 | 15.8 µM (active) |
| CC1C(C#N)=C(SCC(N)=O)N=C2CC(C)(C)CC(O)=C21 (stereo not drawn) | inactive |
| O=C(COC(=O)/C=C/c1ccc(Br)o1)NC1CCCCC1 | inactive |
| CCSC1=NCCN1S(=O)(=O)c1ccc2ccccc2c1 | inactive |
| O=C(OCc1ccc(O)cc1)c1c(-c2ccsc2)oc2ccc(N3CCOCC3)cc12 | inactive |
| COc1ccc2c(c1)cc(C(=O)N/N=C/c1c(O)c(C(=O)O)cc3ccccc13)n2C | inactive |
| CC/C(=C\C1CCCCC1)C(NP(=O)(c1ccccc1)c1ccccc1)c1ccccc1 (stereo not drawn) | 35.5 µM (active) |
| COC(=O)c1ccc2[nH]c3cccc(/C(=C/c4ccccc4)c4ccccc4)c3c2c1 | 39.8 µM (active) |
| N#Cc1c(N)n(CCOC(=O)c2ccc(Cl)cc2)c2nc3ccccc3nc12 | inactive |
| Cc1cccc(C)c1NC(=O)COC(=O)c1c2c(nc3ccccc13)/C(=C\c1ccc3c(c1)OCO3)CCC2 | inactive |
| O=C(NN/C=C1\C(=O)N(c2ccccc2Cl)C(=O)c2ccccc21)c1cccnc1 | inactive |
| COCc1cc(C)nc2oc(C(=O)c3ccccc3)c(N)c12 | inactive |
| COc1ccc(-c2c(C)c3ccc(O)c(CN4CCCC4)c3oc2=O)cc1OC | inactive |
| Clc1ccc(-c2cn3nc4c(nc3n2)CCCC4)cc1 | inactive |

| SMILES | Potency |
| --- | --- |
| NC(=O)c1c(NC(=O)c2ccc(S(=O)(=O)N3CCOCC3)cc2)sc2c1CCCCC2 | inactive |
| C=C1CC(COc2cc(=O)oc3ccccc23)(c2ccccc2)OC1=O (stereo not drawn) | 39.8 µM (active) |
| CC(C)Oc1ccc(C(CCN)C2CCCCC2)cc1 (stereo not drawn) | 25.1 µM (active) |
| N#C/C(=C\c1c(N2CCOCC2)nc2ccccn2c1=O)C(=O)NC1CCS(=O)(=O)C1 (stereo not drawn) | inactive |
| COc1ccc(C2=CC(c3ccc(N(C)C)cc3)n3nnnc3N2)cc1 (stereo not drawn) | inactive |
| COc1ccccc1[C@H]1C(c2ccc(F)cc2)=NN(c2ccccc2)[C@@H]1CO | inactive |
| O=C(CSc1nnc(-c2ccccc2F)n1C1CC1)Nc1ccc2[nH]c(O)nc2c1 | inactive |
| CC(=O)Nc1ccc(NC(=O)C(C)OC(=O)c2ccccc2C(=O)c2ccc(Cl)c([N+](=O)[O-])c2)cc1 (stereo not drawn) | 39.8 µM (active) |
| COc1ccc(C(=O)N[C@H](C(=O)Nc2nc3ccccc3[nH]2)C(C)C)cc1 | inactive |
| Cc1ccc(-c2nc3ncccc3o2)cc1N | inactive |
| O=CNc1ccc2c3c(cccc13)-c1ccccc1-2 | inactive |
| N#C/C(=C\c1ccc(N2CCOCC2)o1)C(=O)NCCc1ccccc1 | inactive |
| O=C(NCCCN1CCOCC1)c1cc2nc(-c3ccco3)cc(C(F)(F)F)n2n1 | inactive |
| CCCn1c(=N)c(C(=O)NCC2CCCO2)cc2c(=O)n3cccc(C)c3nc21 (stereo not drawn) | inactive |
| COc1ccc(CCNC(=O)CCS(=O)(=O)c2ccc3nc(C)sc3c2)cc1OC | inactive |
| COn1c(=O)c(-c2ccc(F)cc2)[n+]([O-])c2ccccc21 | inactive |
| CCOC(=O)C1=C(C)N=c2s/c(=C/c3ccc(OCC(=O)O)c(OC)c3)c(=O)n2C1c1ccc(Cl)cc1 (stereo not drawn) | inactive |
| CC1CCCC(C)N1C(=O)COC(=O)C12CC3CC(CC(Cl)(C3)C1)C2 (stereo not drawn) | inactive |
| Cn1c(N)c(C(=O)COC(=O)c2ccccc2C(=O)c2ccc(Cl)c([N+](=O)[O-])c2)c(=O)n(C)c1=O | 20 µM (active) |
| COC(=O)c1sc(-c2ccc(C(C)(C)C)cc2)cc1NC(=O)/C=C/C(=O)O | 39.8 µM (active) |
| Cc1ccc(C#N)c(SCC(=O)Nc2nccs2)n1 | inactive |
| CN(C)CCNc1ncnc2c1sc1nc(-c3ccccc3)c3c(c12)CCCC3 | 25.1 µM (active) |
| CCN1C(N(C)CCc2c[nH]c3ccccc23)=N[C@@H](c2cccc(C(F)(F)F)c2)C(C(=O)OC)=C1C | 31.6 µM (active) |
| c1ccc(-c2cnn3c(-c4ccccc4)c(-c4ccccc4)nc3n2)cc1 | inactive |
| COc1ccc(OC)c(NC(=O)c2cnc(Nc3ccc(C)c(Cl)c3)c3ccccc23)c1 | inactive |

— ChEMBL document CHEMBL1201862, “PubChem BioAssay data set” (2004)
